# Measurements reported in PubChem BioAssay (NCI).
# About 79,000 compounds went through this panel and 15% of them were active in at least one assay; those are over-represented in the sample as a whole. Unmarked numbers belong to inactive results. Active and inactive are the calls of the source. No stated cut-off is given here; in the data, active means growth inhibition above about 70%; inactive means the rest.
# What was measured:
# [1] = NCI Yeast Anticancer Drug Screen. Data for the rad52 strain (AID 147);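 further: 0% = growth of vehicle-treated control cultures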; settings: S. cerevisiae rad52 mutant growth inhibition, stronger effect = higher value
# Method in brief: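 Inhibition of yeast growth, referenced to vehicle controls, was the measured output for a strain with defective DNA damage repair.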
# [2] = NCI Yeast Anticancer Drug Screen. Data for the wt1 strain (AID 149);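 further: 0% = growth of vehicle-treated wt1 cultures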; settings: S. cerevisiae wt1 strain (SPY 50644) growth inhibition, stronger effect = higher value
# Method in brief: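 Compounds are added to wt1 yeast cultures. Growth is then measured. Inhibition is expressed relative to vehicle-treated controls.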
# [3] = NCI Yeast Anticancer Drug Screen. Data for the rad50EPP+ strain (AID 151);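 further: 0% = growth of vehicle-treated control cultures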; settings: S. cerevisiae rad50 mutant strain, stronger effect = higher value
# Method in brief: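 Genetically defined yeast (rad50EPP+, DNA damage repair alteration) is grown with compound, and inhibition of growth is expressed relative to vehicle-treated controls.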
# [4] = NCI Yeast Anticancer Drug Screen. Data for the mgt1 strain (AID 153); settings: S. cerevisiae mgt1 mutant growth inhibition, stronger effect = higher value
# Method in brief: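 In the mgt1 strain, test compounds were added and growth inhibition was determined relative to vehicle-treated controls.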
# [5] = NCI Yeast Anticancer Drug Screen. Data for the rad50 strain (AID 155);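 further: 0% = growth of vehicle-only cultures of the same strain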; settings: S. cerevisiae rad50 strain growth inhibition, stronger effect = higher value
# Method in brief: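 Inhibition values express reduced yeast growth in compound-treated cultures relative to vehicle-treated controls.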
# [6] = NCI Yeast Anticancer Drug Screen. Data for the mec2-1 strain (AID 157); settings: S. cerevisiae mec2-1 strain, stronger effect = higher value
# Method in brief: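 Each compound was tested on mec2-1 yeast, a strain altered in DNA damage repair or cell cycle control. Growth inhibition is reported relative to vehicle.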
# [7] = NCI Yeast Anticancer Drug Screen. Data for the rad14 strain (AID 159);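 further: 0% = growth of vehicle-treated control cultures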; settings: S. cerevisiae rad14 strain growth inhibition, stronger effect = higher value
# Method in brief: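 A mutant yeast strain defective in DNA damage repair is treated with compound; inhibition of its growth is scored against untreated, vehicle-exposed cultures.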
# [8] = NCI Yeast Anticancer Drug Screen. Data for the sgs1 mgt1 strain (AID 161);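 further: 0% = growth of cultures given vehicle only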; settings: S. cerevisiae sgs1 mgt1 strain, stronger effect = higher value
# Method in brief: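 Mutant yeast exposed to compound; growth scored against vehicle-only wells.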
# [9] = NCI Yeast Anticancer Drug Screen. Data for the CLN2oe strain (AID 163);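 further: 0% = growth of vehicle-only control cultures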; settings: S. cerevisiae CLN2oe strain, stronger effect = higher value
# Method in brief: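 First, the altered yeast strain was treated with each compound; second, its growth was measured; finally, inhibition was derived by comparison with vehicle controls.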
# [10] = NCI Yeast Anticancer Drug Screen. Data for the cln2 rad14 strain (AID 165);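 further: 0% = growth equal to vehicle treated cultures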; settings: S. cerevisiae cln2 rad14 strain, stronger effect = higher value
# Method in brief: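 Test compounds were added to cln2 rad14 yeast cultures; inhibition of growth was then determined by comparison with vehicle treatment.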
# [11] = NCI Yeast Anticancer Drug Screen. Data for the bub3 strain (AID 167); settings: S. cerevisiae bub3 mutant strain, stronger effect = higher value
# Method in brief: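 Steps: expose the mutant yeast strain to compound; grow alongside vehicle-treated cultures; measure growth; express inhibition against the vehicle cultures.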
# [12] = NCI Yeast Anticancer Drug Screen. Data for the wt2 strain (AID 169);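 further: 0% = growth of vehicle-treated yeast cultures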; settings: S. cerevisiae wt2 strain growth inhibition, stronger effect = higher value
# Method in brief: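 The panel's yeast strains carry defined changes in DNA repair or cell cycle genes. Each strain is grown with compound, and growth loss is scored relative to vehicle.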
# [13] = NCI Yeast Anticancer Drug Screen. Data for the mlh1 strain (AID 171);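 further: 0% = growth of vehicle-treated control cultures of the same strain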; settings: S. cerevisiae mlh1 strain growth inhibition, stronger effect = higher value
# Method in brief: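 Inhibition values reflect reduced yeast growth in the presence of compound, referenced to vehicle controls, using a strain chosen for its alteration in DNA repair or cell cycle control.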
# [14] = NCI Yeast Anticancer Drug Screen. Data for the sgs1 strain (AID 173);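 further: 0% = growth of vehicle-only control cultures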; settings: S. cerevisiae sgs1 mutant, stronger effect = higher value
# Method in brief: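 Vehicle-treated cultures served as reference for growth inhibition of a yeast strain altered in DNA damage repair or cell cycle control after compound exposure.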
# [15] = NCI Yeast Anticancer Drug Screen. Data for the rad18 strain (AID 177); settings: S. cerevisiae rad18 mutant growth inhibition, stronger effect = higher value
# Method in brief: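 Steps: expose repair-mutant yeast to compound; measure growth; express as inhibition relative to vehicle control.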
# [16] = at 5.0 µM (retest, dose inferred, filed as 0.5)
# [17] = at 50.0 µM (retest, dose inferred, filed as 5.0)
structure (smiles),measurement,setting,value
CC1=COC2=C(C)C(=O)C(=O)c3c(C)ccc1c32,growth inhibition,[1]; at 1.2 µM,20%
same,growth inhibition,[1]; at 3.7 µM,23%
same,growth inhibition,[1]; at 11.0 µM,30%
same,growth inhibition,[1]; at 33.0 µM,68%
same,growth inhibition,[1]; at 100.0 µM,93% (active)
same,growth inhibition,[2]; at 1.2 µM,30%
same,growth inhibition,[2]; at 3.7 µM,38%
same,growth inhibition,[2]; at 11.0 µM,45%
same,growth inhibition,[2]; at 33.0 µM,77% (active)
same,growth inhibition,[2]; at 100.0 µM,96% (active)
same,growth inhibition,[3]; at 1.2 µM,2%
same,growth inhibition,[3]; at 3.7 µM,7%
same,growth inhibition,[3]; at 11.0 µM,19%
same,growth inhibition,[3]; at 33.0 µM,42%
same,growth inhibition,[3]; at 100.0 µM,60%
same,growth inhibition,[4]; at 1.2 µM,41%
same,growth inhibition,[4]; at 3.7 µM,28%
same,growth inhibition,[4]; at 11.0 µM,37%
same,growth inhibition,[4]; at 33.0 µM,89% (active)
same,growth inhibition,[4]; at 100.0 µM,94% (active)
same,growth inhibition,[5]; at 1.2 µM,34%
same,growth inhibition,[5]; at 3.7 µM,39%
same,growth inhibition,[5]; [16],25%
same,growth inhibition,[5]; at 11.0 µM,53%
same,growth inhibition,[5]; at 33.0 µM,85% (active)
same,growth inhibition,[5]; [17],47%
same,growth inhibition,[5]; at 50.0 µM,88.3% (active)
same,growth inhibition,[5]; at 100.0 µM,93% (active)
same,growth inhibition,[6]; at 1.2 µM,43%
same,growth inhibition,[6]; at 3.7 µM,40%
same,growth inhibition,[6]; [16],36%
same,growth inhibition,[6]; at 11.0 µM,48%
same,growth inhibition,[6]; at 33.0 µM,80% (active)
same,growth inhibition,[6]; [17],59%
same,growth inhibition,[6]; at 50.0 µM,89.2% (active)
same,growth inhibition,[6]; at 100.0 µM,95% (active)
same,growth inhibition,[7]; at 1.2 µM,10%
same,growth inhibition,[7]; at 3.7 µM,17%
same,growth inhibition,[7]; at 11.0 µM,20%
same,growth inhibition,[7]; at 33.0 µM,79% (active)
same,growth inhibition,[7]; at 100.0 µM,95% (active)
same,growth inhibition,[8]; [16],51%
same,growth inhibition,[8]; [17],67%
same,growth inhibition,[8]; at 50.0 µM,77.5% (active)
same,growth inhibition,[9]; at 1.2 µM,37%
same,growth inhibition,[9]; at 3.7 µM,44%
same,growth inhibition,[9]; at 11.0 µM,36%
same,growth inhibition,[9]; at 33.0 µM,77% (active)
same,growth inhibition,[9]; at 100.0 µM,95% (active)
same,growth inhibition,[10]; [16],16%
same,growth inhibition,[10]; [17],32%
same,growth inhibition,[10]; at 50.0 µM,77.8% (active)
same,growth inhibition,[11]; at 1.2 µM,67%
same,growth inhibition,[11]; at 3.7 µM,70% (active)
same,growth inhibition,[11]; [16],77% (active)
same,growth inhibition,[11]; at 11.0 µM,84% (active)
same,growth inhibition,[11]; at 33.0 µM,91% (active)
same,growth inhibition,[11]; [17],82% (active)
same,growth inhibition,[11]; at 50.0 µM,81% (active)
same,growth inhibition,[11]; at 100.0 µM,93% (active)
same,growth inhibition,[12]; at 1.2 µM,-19%
same,growth inhibition,[12]; at 3.7 µM,-18%
same,growth inhibition,[12]; at 11.0 µM,-19%
same,growth inhibition,[12]; at 33.0 µM,6%
same,growth inhibition,[12]; at 100.0 µM,91% (active)
same,growth inhibition,[13]; at 1.2 µM,25%
same,growth inhibition,[13]; at 3.7 µM,27%
same,growth inhibition,[13]; at 11.0 µM,47%
same,growth inhibition,[13]; at 33.0 µM,82% (active)
same,growth inhibition,[13]; at 100.0 µM,94% (active)
same,growth inhibition,[14]; at 1.2 µM,23%
same,growth inhibition,[14]; at 3.7 µM,29%
same,growth inhibition,[14]; at 11.0 µM,35%
same,growth inhibition,[14]; at 33.0 µM,80% (active)
same,growth inhibition,[14]; at 100.0 µM,94% (active)
same,growth inhibition,[15]; at 1.2 µM,-3%
same,growth inhibition,[15]; at 3.7 µM,18%
same,growth inhibition,[15]; at 11.0 µM,30%
same,growth inhibition,[15]; at 33.0 µM,79% (active)
same,growth inhibition,[15]; at 100.0 µM,93% (active)
